{
  "source": "PubChem BioAssay (EPA / NIEHS)",
  "note": "Values joined by “and” are separate entries in the source; they are usually repeats but may differ in a detail not shown here. Identical values can stand only once. Records with an inconclusive call do not appear. Active and inactive are the calls of the source. How the source made its calls, unless noted: active means hit-call score of the fitted dose curve at least 0.9, where 1 is the maximum; inactive means score below 0.9.",
  "data": [
    {"target": "Estrogen receptor (Homo sapiens) (UniProt P03372)", "sequence (P03372 whole entry, looked up)": "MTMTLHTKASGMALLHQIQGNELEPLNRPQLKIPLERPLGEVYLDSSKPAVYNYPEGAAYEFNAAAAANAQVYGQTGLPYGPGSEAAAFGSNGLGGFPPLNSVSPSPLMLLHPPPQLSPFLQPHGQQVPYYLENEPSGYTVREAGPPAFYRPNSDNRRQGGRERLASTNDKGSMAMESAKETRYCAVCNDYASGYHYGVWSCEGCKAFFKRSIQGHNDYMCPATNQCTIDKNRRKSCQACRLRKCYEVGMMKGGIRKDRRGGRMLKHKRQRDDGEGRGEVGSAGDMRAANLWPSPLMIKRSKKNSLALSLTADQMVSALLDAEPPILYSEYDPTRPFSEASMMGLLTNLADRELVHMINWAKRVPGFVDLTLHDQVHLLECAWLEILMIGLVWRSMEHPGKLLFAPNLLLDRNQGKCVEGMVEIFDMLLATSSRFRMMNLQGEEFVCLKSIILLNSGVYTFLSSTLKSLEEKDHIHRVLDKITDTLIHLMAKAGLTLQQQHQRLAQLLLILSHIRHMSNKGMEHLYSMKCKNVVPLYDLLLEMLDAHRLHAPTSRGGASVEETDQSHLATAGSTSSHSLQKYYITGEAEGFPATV", "test": "CCTE_Deisenroth_AIME_384WELL_LUC_Active: CCTE's 384-well Estrogen Receptor Transactivation Assay with AIME metabolic competence (ERTA luciferase; metabolism positive), Deisenroth Lab (AID 2284030; active means hit-call score of the fitted dose curve at least 0.9, where 1 is the maximum)", "method_in_brief": "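In this metabolism-positive format, a 2-hour exposure to alginate-immobilized rat S9 precedes a 24 hour luciferase transactivation readout in VM7Luc4E2 cells. Dosing spans 10 concentrations from 0.002 to 200 uM.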", "values": [
      {"smiles": "CCc1cccc(CC)c1N", "outcome": "inactive"},
      {"smiles": "CCOc1ccc2[nH]cc(C(=O)NCc3ccccc3)c(=O)c2n1", "outcome": "inactive"},
      {"smiles": "CC(C)CC(C)O", "note": "(configuration not stated)", "outcome": "inactive"},
      {"smiles": "COS(C)(=O)=O", "outcome": "inactive"},
      {"smiles": "OCC(CO)(CO)CO", "outcome": "inactive"},
      {"smiles": "CCCCOC(=O)c1ccccc1", "outcome": "inactive"},
      {"smiles": "CCCCCOC(C)=O", "outcome": "inactive"},
      {"smiles": "CC(C)c1nnc2ccc(-c3ocnc3-c3cc(F)ccc3F)cn12", "outcome": "inactive"},
      {"smiles": "OCCOCCOCCO", "outcome": "inactive"},
      {"smiles": "c1ccc2c(c1)-c1cccc3c1c-2cc1ccccc13", "outcome": "inactive"},
      {"smiles": "C[C@@H](Oc1ccc(CNC(=O)c2cccnc2Oc2ccc3c(c2)OCO3)c(F)c1)C(=O)O", "outcome": "inactive"},
      {"smiles": "c1ccc2ncccc2c1", "outcome": "inactive"}
    ]},
    {"tested_on": "not listed separately", "test": "CCTE_Shafer_MEA_dev_firing_rate_mean: CCTE's Neural Network Formation Assay for Mean Firing Rate, Shafer Lab (AID 2284031);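 on AC50: curve fitted for loss of firing so AC50 reflects decreased mean firing rate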", "method_in_brief": "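Steps: seed rat cortical cells (1.5 x 10^5/well) with laminin on PEI-coated MEA; dose day 0; record DIV 5/7/9/12, full media and compound exchange after DIV 5 and 9 recordings; compute well-mean firing rate AUC.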", "values": [
      {"smiles": "OC(Cn1cncn1)(Cn1cncn1)c1ccc(F)cc1F", "outcome": "inactive"},
      {"smiles": "NCC(F)(F)C(F)(F)C(F)(F)C(F)(F)F", "outcome": "inactive"},
      {"smiles": "CCOc1ccc2[nH]cc(C(=O)NCc3ccccc3)c(=O)c2n1", "outcome": "inactive"},
      {"smiles": "OCCC(F)(F)C(F)(F)C(F)(F)C(F)(F)F", "outcome": "inactive"},
      {"smiles": "OC(O)(C(F)C(O)(O)C(F)(F)F)C(F)(F)F", "outcome": "inactive"},
      {"smiles": "C[C@]12C=CC(=O)C=C1CC[C@H]1[C@@H]3C[C@@H](O)[C@](O)(C(=O)CO)[C@@]3(C)C[C@H](O)[C@@]12F", "outcome": "inactive"},
      {"smiles": "Cn1cc[nH]c1=S", "outcome": "inactive"},
      {"smiles": "O=C(Cl)C(F)(F)C(F)(F)C(F)(F)C(=O)Cl", "outcome": "inactive"},
      {"smiles": "NC(=O)N1c2ccccc2C=Cc2ccccc21", "outcome": "inactive"},
      {"smiles": "FC(F)(F)C(F)(F)C(F)(F)C(F)(F)C(F)(F)C(F)(F)I", "outcome": "inactive"},
      {"smiles": "Nc1ccn([C@@H]2O[C@H](CO)[C@@H](O)[C@@H]2O)c(=O)n1", "AC50": "260 nM (active) and 3.02 µM (active)"},
      {"smiles": "FC(F)(F)COC(OCC(F)(F)F)OCC(F)(F)F", "outcome": "inactive"},
      {"smiles": "NNC(=O)c1ccncc1", "outcome": "inactive"},
      {"smiles": "CCCC(CCC)C(=O)O", "outcome": "inactive"},
      {"smiles": "c1ccc2c(c1)-c1cccc3c1c-2cc1ccccc13", "outcome": "inactive"}
    ]}
  ]
}
